# High-throughput results (PubChem)
# A selection: hits, their analogues and other compounds. The true share with any hit is near 5.3%.
# LASV entry inh = inhibitors of Lassa virus binding or cell entry; hit rate 1.2% among 300,000; Potency, µM (titrated, usually from 37.9 µM), inactives show at the top dose activity change, negative = inhibition, actives largely listed as inhibitors; Lassa virus pseudotype entry inhibition, cell reporter; calls by dose curve; tested in HEK293 cells; also: nearly all actives have a fitted effect of over 50% in size
# HCV inh = blocks hepatitis C virus | hit rate 3.4% among 340,000 | Huh7.5.1 HCVcc-Cre infection, luciferase reporter, 44 h | Potency, µM (series often up to 41.8 µM), for the others: top-dose activity change, negative = inhibition, actives largely listed as inhibitors | AID 651820; active = well fitted inhibition curve with a large enough effect; inconclusive = small, poorly fitted or top-dose-only effect, or another doubt; inactive = no such curve, though single readings can be large or run the other way
#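 Whole-lifecycle infectious HCVcc-Cre system; cells 1,000/well, compound then virus (~0.5 moi) added 4 h after plating, 44 h culture. Luciferase read 15 sec following 15 min substrate incubation, room temp.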
# VACV Venus inh = vaccinia inhibition (Venus reporter). Vaccinia virus Venus reporter expression, fluorescence. Potency, µM (top dose mostly 36.5 µM), inactives show at the top dose activity change, negative = inhibition, actives largely listed as inhibitors. hit rate 0.46% among 330,000; calls by dose curve; tested in A549 cells; also: nearly all actives have a fitted effect of over 30% in size
# VACV mCherry inh = inhibitors of vaccinia virus infection (mCherry reporter signal). Vaccinia virus mCherry reporter infection, fluorescence. Potency, µM (titrated, usually from 36.5 µM), for inactives: at the top dose activity change, negative = inhibition, actives largely listed as inhibitors. hit rate 0.63% among 310,000. AID 720579; calls by dose curve; tested in A549 cells; also: nearly all actives have a fitted effect of over 35% in size
# MARV entry inh = Marburg virus entry inhibition; Marburg virus pseudotyped entry inhibition, cell reporter; AID 540276; hit rate 1.8% among 300,000; Potency, µM (highest dose often 37.8 µM), for the others: top-dose activity change, negative = inhibition, actives largely listed as inhibitors; calls by dose curve; tested in HEK293 cells
# FMDV antiviral = blocks foot and mouth disease virus. FMDV antiviral cell-based qHTS. Potency, µM (highest dose often 57.9 µM), without a hit: at the top dose activity change, negative = inhibition, actives largely listed as inhibitors. hit rate 1.2% among 410,000. AID 1159524; calls by dose curve; tested in HEK293T cells; also: read-out not given here; nearly all actives have a fitted effect of over 45% in size
# Starred values were filed as active, the others as inactive; i = inactive; ? = inconclusive; / = no result given; ! = repeats disagree; [ ] = another dose, or the depositor's remark. % is scaled to controls: 0 for no effect and ±100 for the full control effect; potency is read from the fitted curve at half-maximal effect.
SMILES,LASV entry inh,HCV inh,VACV Venus inh,VACV mCherry inh,MARV entry inh,FMDV antiviral
COc1ccc(Cl)cc1C(=O)NCCS(=O)(=O)N1CCN(c2ccccc2OC)CC1,-13.4%[46.1 µM],/,-26.7%,?,/,8.91µM*
Cc1ccccc1NS(=O)(=O)c1cc(C(=O)NCCSC2CCCCC2)ccc1C,8.2µM*,?,-13.1%,-16.8%,?,/
NC(=S)NNc1ccnc2cc(Cl)ccc12,8.7%,-29.8%,-20.1%,?,?,-14.7%
Cc1cccc(C)c1NC(=O)CN(C)C(=O)C1CCN(c2ncnc3sc(C)c(C)c23)CC1,-11.9%,?,?,?,?,?
Cc1ccc(C)c(NC(=O)c2nnn(Cc3ccc(F)cc3Cl)c2N)c1,12.3%[46.1 µM],/,-8.1%,-15.9%,-6.8%[46.1 µM],0.0%
CCS(=O)(=O)c1ccc(O)c(NC(=O)c2cc(OC)c(OC)c(OC)c2)c1,-2.5%,3.9%,-11.7%,i,10.5%,-2.0%
COc1ccccc1CNC(=O)C1CCN(S(=O)(=O)c2c(C)noc2/C=C/c2cccs2)CC1,12.9%[46.1 µM],/,-11.3%,-7.9%,3.2%[46.1 µM],-5.0%
CCCCC(=O)N1CCCC(c2nc(-c3cccc(OC)c3)no2)C1 (stereo not given),/,-6.6%,-11.3%,i,/,6.8%
COc1cc2nc(N3CCCN(C)CC3)nc(NC3CCN(Cc4ccccc4)CC3)c2cc1OC,1.83µM*,/,11.2µM*!,?,?,/
NC(=O)N1c2ccccc2C=Cc2ccccc21,?,?,-10.2%,-0.3%,-4.2%,-14.5%
C=CCNc1nc(-c2ccccc2)c(C(=O)OCC)cc1C#N,?,?,-25.6%,-17.7%,?,?
COc1cc(/C=N/Nc2nc3c(c(=O)n(C)c(=O)n3C)n2Cc2ccccc2)ccc1OC(=O)c1ccco1,?,?,-11.7%,i,?,14.1µM*
COC(=O)c1cc(CNC(=O)c2ccccc2OC)cc(NC(=O)c2ccccc2F)c1,/,/,-11.2%,-20.8%,/,32.1%
COc1ccc(CN2CC[C@H]3C=CC[C@@H](C(=O)NC4CCCCC4)[C@H]3C2=O)cc1OC,/,/,-17.7%,i,/,/
COc1ccc(CNC(=O)c2cc3sccc3n2Cc2ccc(C)cc2)cc1,-2.8%[46.1 µM],/,-3.6%,-2.6%,-29.7%[46.1 µM],44.9%
CC(C)CC(=O)N1CCN(S(=O)(=O)c2ccc(C3CCCCC3)cc2)CC1,/,11.2µM*,/,/,/,?
COc1ccc(Br)cc1CNC(=O)C1CCCCN1S(=O)(=O)c1ccc(F)cc1 (stereo not given),11.7%[46.1 µM],/,-6.0%,-11.0%,/,10.9%
Cc1ccc2nc(NC(=O)c3ccc(OCC4CCCO4)cc3)sc2c1 (stereo not given),?,8.91µM*,-11.4%,-16.9%,?,?
COc1ccccc1CNC(=O)C1CCN(S(=O)(=O)c2ccc3[nH]c(=O)ccc3c2)CC1,5.5%[46.1 µM],/,0.7%,6.7%,/,-24.9%
CCc1nc(C)cn1S(=O)(=O)c1cc(C)c(OC)c(C)c1C,?,2.82µM*,?,-20.7%,?,-28.4%
CCN(CC)S(=O)(=O)c1cc(C(=O)OCC(=O)Nc2ccc(-c3nc4ccc(C)cc4s3)cc2)ccc1F,3.16µM*!,-12.9%,-4.7%,i,?,-17.3%
COc1cc(CCC(C)=O)ccc1OC(=O)c1c(F)cccc1Cl,?,11.2µM*,-1.5%[7.34 µM],0.0%[7.34 µM],?,44.0%
Cc1ccc(CN2CCSc3ccc(C(=O)N4CCN(c5ccc(Cl)cc5)CC4)cc32)cc1,6.8%[46.1 µM],/,-13.5%,-11.3%,-1.4%[46.1 µM],6.1%
Oc1ccc(N=Nc2ccccc2C(F)(F)F)c2cccnc12,/,3.16µM*,?,?,/,-6.8%
CC(=O)c1c(C)[nH]c(C(=O)Nc2cccc(S(=O)(=O)N(C)C)c2)c1C,-0.7%,?,-9.6%,-11.1%,29.3%[46.1 µM],41.8%
SMILES,LASV entry inh,HCV inh,VACV Venus inh,VACV mCherry inh,MARV entry inh,FMDV antiviral
Cc1cccc(CSC(Nc2ccc(F)cc2)=C(C#N)C#N)c1,?,11.2µM*,?,?,2.91µM*,?
C#CCOc1nc2c(c(=O)n(C)c(=O)n2C)n1Cc1ccccc1,/,12.6µM*,/,/,/,?
Cc1c(CCOC(=O)c2ccc(Cl)cc2Cl)sc[n+]1CC(=O)c1ccccc1,-4.9%,12.6µM*,?,-14.9%,-4.0%,-20.8%
Cc1[nH]c2ccccc2c1C(=O)COC(=O)c1c(-c2c(F)cccc2Cl)noc1C,-25.9%,?,?,-15.3%,?,31.6µM*
O=c1c2c(-c3ccccc3)csc2ncn1/N=C/c1cccc([N+](=O)[O-])c1O,-9.3%[46.1 µM],-13.6%,-20.4%,-26.8%,?,-5.2%
Cc1ccc(-c2cc(C(=O)N/N=C/c3ccc([N+](=O)[O-])o3)c3ccccc3n2)o1,?,11.2µM*,?,?,?,-16.6%
C=C(C)Cn1c(N2CCN(c3ccc(OC)cc3)CC2)nc2c1c(=O)n(C)c(=O)n2C,?,?,-22.1%,-14.3%,?,28.2µM*
O=C(Cc1ccccc1)Nc1sc2c(c1C(=O)Nc1ccc(Br)cc1)CCCC2,-8.4%[46.1 µM],/,-19.3%,i,/,0.5%
CC(C)C(=O)N1CCN(c2ccc(NC(=O)c3ccc4c(c3)OCCO4)cc2Cl)CC1,25.9µM*,12.6µM*,/,/,6.51µM*,11.2µM*
FC(F)Sc1ccc(N=C2NN=C(c3ccc4c(c3)OCCO4)CS2)cc1,?,10µM*,/,/,?,-6.7%
CCCCN(CCO)c1ncnc2sc(-c3ccccc3)cc12,/,17.8µM*,/,/,/,-18.7%
CSc1oc(-c2ccc(F)cc2)nc1S(=O)(=O)c1ccccc1,2.2%,-6.6%,-13.2%,-14.1%,-1.6%,/
O=C(Nc1ccc(F)cc1)N(Cc1cccs1)Cc1cc2cc3c(cc2[nH]c1=O)OCO3,?,?,?,?,?,17.8µM*
COc1ccc(NC(=O)COC(=O)Cn2cnc3ccccc32)cc1,2.9%,31.1%,-1.9%,-18.3%,1.0%,-1.6%
Cc1cc(OCCCCNC(C)C)cc(C(C)C)c1,?,?,-18.1%,?,14.6µM*,-18.4%
Cc1ccc(Cl)cc1N1CCN(C(=O)c2noc(C(C)C)c2[N+](=O)[O-])CC1,/,3.55µM*,/,/,/,-27.7%
COC(=O)C1=C(c2ccc(OCc3ccccc3)cc2)C[C@@H]2CC[C@H]1N2C(=O)NCc1cccc(OC)c1,/,6.31µM*,?,?,/,-6.0%
O=C(NCCN1CCCCC1)c1ccc(Cn2c(SCc3cccc(F)c3)nc3cccnc32)cc1,/,/,-13.7%,-18.1%,4.47µM*,-9.9%
COc1ccc(CCNC(=O)CC(=O)N/N=C\c2ccc(OCC(N)=O)cc2)cc1OC,/,/,0.6%,i,/,-15.6%
Cc1nc2cc(-c3ccc(Cl)cc3)nn2c(NCCN(C)C)c1C,?,17.8µM*,-20.2%,?,?,13.0%
O=C1c2cccc3cccc(c23)C(=O)N1CCN1CCN(CC(O)COc2ccc3ccccc3c2)CC1 (stereo not given),?,11.2µM*,-13.1%,-14.3%,?,?
CN(C)CCC(=O)N1C/C(=C/c2ccccc2)C(=O)/C(=C\c2ccccc2)C1,?,?,11.2µM*,8.91µM*,?,8.91µM*
